Calls of active or inactive are those of the source. How the source made its calls: active means hit-call score of the fitted dose curve at least 0.9, where 1 is the maximum; inactive means score below 0.9.
Read-out: Interleukin-1 alpha (IL1a), IL1A (gene 3552)
Experiment: BSK_IMphg_IL1a: BioMAP Diversity Plus: IMphg Assay for Interleukin-1 alpha (IL1a) Biomarker Activity (AID 2284290)
Settings: primary human endothelial cells with macrophages
Description: BSK_IMphg is a cell-based, multiplexed-readout assay that uses venular endothelial cells and macrophages, a human vascular primary cell, with measurements taken at 24 hours after chemical dosing in a microplate: 96-well plate.BSK_IMphg_IL1a is an assay component measured in the BSK_IMphg assay. It measures IL-1a antibody related to regulation of gene expression using ELISA technology.Data from the assay component BSK_IMphg_IL1a was analyzed at the endpoint, BSK_IMphg_IL1a, in the positive analysis fitting direction relative to DMSO as the negative control and baseline of activity. Using a type of binding reporter, gain or loss-of-signal activity can be used to understand protein changes. To generalize the intended target to other relatable targets, this assay endpoint is annotated to the 'cytokine' intended target family, where the subfamily is 'interleukins'.
The levels of cell surface (or secreted, indicated by the prefix "s") biomarker endpoints were measured by ELISA. Overt cytotoxicity to cells in confluent adherent cultures (all systems other than the BT system) was assessed by measuring total protein levels using sulforhodamine B (SRB) staining in parallel cultures at the time of biomarker measurements, indicated as SRB endpoints. For proliferation assays for adherent cell types, individual cell types are cultured at sub-confluence and relative cell numbers quantified by SRB staining at time points optimized for each system (48 h: 3C and CASM3C systems; 72 h: BT and HDF3CGF systems; 96 h: SAg system). SRB was performed by staining cells with 0.1% SRB after fixation with 10% TCA and reading wells at 560 nm.Viability and proliferation of PBMC (T cells) was quantified by Alamar Blue reduction for the SAg and BT systems. For PBMC viability (referred to as PBMC Cytotoxicity within the assay endpoint names), cells were plated (75,000/well in a 96-well plate) and then chemical samples added for 1 h before addition of activators, SEB and TSST-1 (20 ng/mL final concentration each). Cells were incubated for 90 h. Then, Alamar Blue (20 uL/well) (Invitrogen, Cat DAL1100) was added for 6 h, and the plates were read with a fluorescence microplate reader at 546/580 nm (excitation/emission). For PBMC proliferation, cells were plated and activated as above but incubated for only 16 h prior to addition of Alamar Blue. Plates were read after 6 h.

| Compound | outcome |
| --- | --- |
| FC(F)(F)COC(OCC(F)(F)F)OCC(F)(F)F | inactive |
| OC(O)(C(F)C(O)(O)C(F)(F)F)C(F)(F)F | inactive |
| O=C(Cl)C(F)(F)C(F)(F)C(F)(F)C(=O)Cl | inactive |
| O=S(=O)(O)CCC(F)(F)C(F)(F)C(F)(F)C(F)(F)C(F)(F)C(F)(F)F | inactive |
| FC(F)=C(F)C(F)(F)C(F)(F)C(F)(F)C(F)(F)C(F)(F)C(F)(F)F | inactive |
| FC(F)(F)C(F)(F)C(F)(F)C(F)(F)C(F)(F)C(F)(F)I | inactive |
| C[Si](C)(C)C(F)(F)C(F)(F)C(F)(F)F | inactive |
| OCCC(F)(F)C(F)(F)C(F)(F)C(F)(F)F | inactive |
| NCC(F)(F)C(F)(F)C(F)(F)C(F)(F)F | inactive |
| FC(F)C(F)(F)COCC1CO1 (stereo not given) | inactive |

— PubChem BioAssay (EPA / NIEHS)
